The whole screen tested about 360,000 compounds, of which about 10,000 (2.8%) were called active. Another 4% or so got no clear call; they are omitted. The sample as a whole holds a higher share of actives than the screen did. A number with no mark means an inactive call. Calls come from the whole dose curve; as a rule, active = well fitted inhibition curve with a large enough effect; inconclusive = small, poorly fitted or top-dose-only effect; inactive = flat fitted curve, though single readings scatter.
% is set by controls: 0 for no effect and ±100 for the full control effect; potency is the fitted concentration of half-maximal effect.

Serine/threonine-protein kinase PLK1 (Homo sapiens), sequence (P53350 whole entry, looked up, the tested form may be a part): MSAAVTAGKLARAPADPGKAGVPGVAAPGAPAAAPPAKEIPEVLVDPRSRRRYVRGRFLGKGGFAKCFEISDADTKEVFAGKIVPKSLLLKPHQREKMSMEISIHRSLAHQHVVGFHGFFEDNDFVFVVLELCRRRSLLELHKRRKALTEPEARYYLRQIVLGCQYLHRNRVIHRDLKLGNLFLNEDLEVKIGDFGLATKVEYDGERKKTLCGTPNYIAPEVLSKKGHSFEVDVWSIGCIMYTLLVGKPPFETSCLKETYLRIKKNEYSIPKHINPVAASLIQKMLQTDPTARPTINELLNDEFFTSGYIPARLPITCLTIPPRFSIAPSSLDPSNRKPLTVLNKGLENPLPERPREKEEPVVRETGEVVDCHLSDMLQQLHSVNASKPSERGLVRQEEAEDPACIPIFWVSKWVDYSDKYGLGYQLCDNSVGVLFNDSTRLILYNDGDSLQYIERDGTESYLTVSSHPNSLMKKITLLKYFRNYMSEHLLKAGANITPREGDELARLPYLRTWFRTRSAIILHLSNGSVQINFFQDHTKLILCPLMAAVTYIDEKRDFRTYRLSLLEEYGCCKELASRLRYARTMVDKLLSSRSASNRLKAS

The experiment has as its target Serine/threonine-protein kinase PLK1 (Homo sapiens) (UniProt P53350). The experiment can be described thus: qHTS for Inhibitors of PLK1-PDB (polo-like kinase 1 - polo-box domain): Primary Screen. For max response, negative = inhibition: series mostly up to about 57 µM. Note: nearly all actives have a fitted effect of over 65% in size. To be noted: Plk1 PBD binding of FITC phosphopeptide, fluorescence polarization. A general note: In qHTS, concentration-response curves come from the screen itself.
As to `CC(C)C[C@H]1CNC(=S)N1C[C@H]1CCCN1C[C@H](Cc1ccc(O)cc1)N1C[C@H](Cc2ccc(O)cc2)N(CC2CCCCC2)C1=S`, the max response, negative = inhibition is 1.95%.
Regarding `O=C(O)CCn1cc(/C=C/C(=O)c2ccc(Cl)cc2)c(-c2cccc(Br)c2)n1`, the Potency was 21.2 µM (active).
As for `CC(C)c1ccc(NC(=O)Cn2ncc3ccccc32)cc1`, the max response, negative = inhibition was 5.15%.
Take `CCn1c(CC(=O)Nc2ccccc2)nnc1SCC(=O)N1CCOCC1`: the max response, negative = inhibition was -0.409%.
Turning to `Brc1ccc(C2=CC(c3ccco3)n3ncnc3N2)cc1` (stereo unspecified), the Potency was 23.8 µM (active).
`CCN(CC)C(=O)c1sc2nc(-c3ccccc3)ccc2c1N`: the max response, negative = inhibition was -8.25%.
As for `COCOCCn1cc(CN2CCS(=O)(=O)N(Cc3ccc(-c4ccccc4)cc3)C(CC(C)C)C2=O)nn1` (stereo unspecified), the max response, negative = inhibition was -0.127%.
For `CC(=O)CSc1nc(CCc2ccccc2)c(C#N)c(=O)[nH]1`, the max response, negative = inhibition is 5.25%.
Turning to `CCNC(=O)c1cc2c(c(-c3cccc(-c4cncnc4)c3)n1)[C@H](CCO)N(C(C)=O)C2`, the max response, negative = inhibition is -4.29%.
On to `CC1(C(=O)NS(=O)(=O)c2ccccc2Cl)CCN1C(=O)c1cccc(F)c1` (stereo unspecified), for which the max response, negative = inhibition was -14.1%.
As to `Cc1ccc(-n2nc(-c3ccco3)cc2C(=O)NCc2cccnc2)cc1`, the Potency is 9.47 µM (active).
On to `Cc1cc2nc(-c3ccc(Cl)cc3)c(Cc3cccc(F)c3)n2c(C)c1Br`, for which the max response, negative = inhibition is -18.5%.
On to `Cc1ccc(S(=O)(=O)N[C@H](CO)C(C)C)cc1`, for which the max response, negative = inhibition is -4.56%.
Consider `CCOC(=O)c1ccccc1NC(=O)c1c(N)n(C)c(=O)[nH]c1=O`, for which the max response, negative = inhibition was -13.3%.
For the molecule `C=CCOc1c(Br)cc(/C=N\n2nnnc2N)cc1OC`, the max response, negative = inhibition is -13.9%.
For `Nc1cccc(OCCCCCOc2cccc(N)c2)c1`, the max response, negative = inhibition is 1.62%.
As for `CC1(C)OC(=O)C2=C(C[C@@H](C3CC3)O[C@H]2c2ccc(Cl)cc2)O1`, the max response, negative = inhibition was -2.8%.
In the case of `COc1cccc(CN(C)C(=O)CC[C@H]2O[C@@H](n3cnc4c(NC(=O)c5ccccc5)ncnc43)[C@H](O)[C@@H]2O)c1`, the max response, negative = inhibition is -1.63%.
As for `Cc1nn(-c2ccccc2)c2c1C(c1ccc(F)cc1)C(C#N)=C(N)O2` (stereo unspecified), the Potency is 23.8 µM (active).
As for `Cc1cnc(NC(=O)CSc2nnc(-c3ccc(Cl)cc3Cl)n2N)s1`, the Potency was 23.8 µM (active).
For `Cc1snc(SCc2c(F)cccc2Cl)c1C#N`, the max response, negative = inhibition was -3.96%.
`Cc1nc(COc2cccc(Cl)c2)sc1C(=O)/C=C/N(C)C`: the max response, negative = inhibition was 6.79%.
As to `Cc1cccc(NC(=O)CSC(N)=O)c1C`, the max response, negative = inhibition was -17.1%.
Turning to `O=C(O)c1ccccc1CSc1nc2ccccc2s1`, the Potency was 8.44 µM (active).
In the case of `CCCOc1ccc(F)cc1-c1cc(C(=O)Nc2ccc(F)cc2)[nH]n1`, the max response, negative = inhibition was 6.37%.
In the case of `O=C(c1ccc(Cl)c(S(=O)(=O)N2CCCCC2)c1)N1CCCCCC1`, the max response, negative = inhibition is -9.42%.
Regarding `Cc1ccc(S(=O)(=O)/N=C(/Nc2ccccn2)c2ccc(Cl)cc2)cc1`, the max response, negative = inhibition is -1.19%.
Take `COc1cc2ccc(C(C)=O)c(O)c2cc1OC`: the max response, negative = inhibition is -1.98%.
Same read-out and setting: the value for `Cc1ccccc1S(=O)(=O)NC(=O)C1(C)CCN1C(=O)Cc1ccc(Cl)cc1Cl` (stereo unspecified) was -14.1%.
With `CCOc1ccc(OCC)c(NC(=O)CN(C)S(=O)(=O)c2cccc3nsnc23)c1`, the Potency is 29.9 µM (active).
With `Nc1ccc2c(c1)C(O)c1ccc(Cl)cc1-2` (stereo unspecified), the max response, negative = inhibition is -6.61%.
Same read-out and setting: the value for `O=C(O)c1ccccc1-c1ccccc1C(=O)NCc1cccnc1` was -5.72%.
Take `COc1ccc(C)cc1NC(=S)N1CCOCC1`: the max response, negative = inhibition was -2.89%.
`CNS(=O)(=O)c1ccc(NC(=O)C2CC(=O)N(c3ccc(Cl)cc3)C2)cc1` (stereo unspecified): the Potency is 26.7 µM (active).
With `Cc1csc(NC(=O)c2ccc(-c3ccc(Cl)cc3Cl)o2)n1`, the max response, negative = inhibition is -15%.
Regarding `COC(=O)c1cn(C(=O)c2ccc(Cl)cc2)c2ccccc12`, the max response, negative = inhibition is -5.55%.
`OC[C@H]1O[C@@H](c2nc(-c3nc(-c4ccc(F)cc4)no3)cs2)[C@H](O)[C@@H](O)[C@H]1O`: the max response, negative = inhibition was -9.06%.
With `O=C(Nc1ccccc1Cl)/C(Cl)=C(\Cl)S(=O)c1ccccc1` (stereo unspecified), the Potency is 1.34 µM (active).
As for `NC(c1csc(NC(=O)Nc2ccccc2Oc2ccccc2)n1)c1ccccc1Cl` (stereo unspecified), the max response, negative = inhibition was 0.513%.
In the case of `Cc1cccc(C)c1-n1nnnc1C1(C)CCC(=O)N1CCOc1ccccc1` (stereo unspecified), the max response, negative = inhibition was -8.78%.
Consider `Cc1[nH]c2ccccc2c1C(=O)c1cc([C@H](NC(=O)OC(C)(C)C)C(C)C)sc1N`, for which the max response, negative = inhibition is -13.9%.
Turning to `CCC(C(=O)NCc1ccc(OC)cc1)n1nc(C)n2c(cc3occc32)c1=O` (stereo unspecified), the max response, negative = inhibition is -1.71%.
In the case of `CSc1ncc(Sc2ccccc2)c(C(=O)O)n1`, the Potency is 23.8 µM (active).
`CC1CCN(c2ccc3c(c2)S(=O)(=O)c2cc(C(=O)O)ccc2C3=O)CC1`: the max response, negative = inhibition is 2.83%.
For the molecule `N#Cc1c(-c2ccccc2)nc(SCc2ccc([N+](=O)[O-])cc2)[nH]c1=O`, the Potency was 26.7 µM (active).
With `C#CCNC(=O)C[C@@H]1C[C@@]2(C(=O)OCC)CCCC=C2N(Cc2ccco2)C1=O`, the max response, negative = inhibition was -6.05%.
On to `c1ccc2sc(NN=C3CCCC3)nc2c1`, for which the Potency was 26.7 µM (active).
As to `FC(F)(F)Oc1ccccc1C(c1nnnn1C1CCCCC1)N1CCN(C/C=C/c2ccccc2)CC1` (stereo unspecified), the max response, negative = inhibition is -10.7%.
On to `CSc1ncc(C(=O)NCCCc2ccccc2)c(C)n1`, for which the max response, negative = inhibition is -4.81%.
Consider `Cc1ccc(Cl)c(OCC(=O)N(C)CC(=O)Nc2ccc(N3CCOCC3)cc2)c1`, for which the max response, negative = inhibition was -2.7%.
The same measure, in the same setting: the value for `COc1cccc(CNC(=O)c2cccnc2Sc2ccc(Cl)cc2)c1` was -0.639%.

Values taken from PubChem BioAssay AID720504 (National Center for Advancing Translational Sciences (NCATS), 2013).
